From PubChem BioAssay (EPA / NIEHS)
Calls of active or inactive are those of the source. How the source made its calls: active means hit-call score of the fitted dose curve at least 0.9, where 1 is the maximum; inconclusive means response in the unintended direction; inactive means score below 0.9.

test: CPHEA_Stoker_NIS_Cytotoxicity: Cytotoxicity Assessment for CPHEA's Radioactive Iodide Uptake (RAIU) Assay for Sodium/Iodide Symporter (NIS) Inhibition, Stoker and Laws Labs (AID 2283897);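 on AC50: active means loss of ATP signal versus DMSO meaning cytotoxicity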
Experimental: CPHEA_Stoker_NIS is a cell-based, single-readout assay that uses hNIS-HEK293T-EPA, a novel human kidney cell line expressing human NIS, with measurements taken at 2 hours after chemical dosing in a 96-well plate. This radioactive iodide uptake (RAIU) assay is used to identify inhibitors of NIS-mediated iodide uptake. A parallel cytoxicity assay (Cell Titer Glo, Promega) was also run in the same cell line.CPHEA_Stoker_NIS_Cytotoxicity is one of 2 assay components measured from the CPHEA_Stoker_NIS assay. It is designed to make measurements of atp content, a form of viability reporter, as detected with bioluminescence signals by Luciferase-coupled ATP quantitation technology.Data from the assay component CPHEA_Stoker_NIS_Cytotoxicity was analyzed at the endpoint, CPHEA_Stoker_NIS_Cytotoxicity, in the positive analysis fitting direction relative to DMSO as the negative control and baseline of activity. Using a type of viability reporter, measures of ATP content for loss-of-signal activity can be used to understand the viability. To generalize the intended target to other relatable targets, this assay endpoint is annotated to the cell cycle intended target family, where the subfamily is cytotoxicity.
hNIS-HEK293T-EPA cells were seeded with a MultiFlo FX dispenser (BioTek, Winooski, VT) into ScintiPlate-96 microplates (Perkin Elmer, Waltham, MA) at a density of 4.0x10^4 cells per well in 200uL growth media and incubated for 40 hours before experimentation. On day of the assay, carrier-free 125I (Perkin-Elmer, Waltham, MA; specific activity: 17.4Ci/mg) was diluted with Hanks' balanced salt solution (Sigma, St. Louis, MO) supplemented with 10mM HEPES (uptake buffer; pH 7.4) at 5uCi/mL (288pg 125I/mL uptake buffer; 2.30nM). The assay was initiated by washing cells twice with 200uL uptake buffer using a 96-well Tecan HydroSpeed plate washer (Tecan, Mannedorf, Switzerland). Uptake buffer (59.7uL) was then added back to each well. Chemical samples (350nL at 200X) were administered using the HDR tool as previously described to achieve a 1X chemical/0.5% final DMSO concentration with subsequent addition of 10uL of 125I dilution (final [125I]: 329pM; 2.88pg/well) for a final reaction volume of 70uL/well. Cells were incubated at room temperature for 2 hours and then washed twice with 200uL ice cold uptake buffer. All uptake buffer was aspirated from wells, plates were sealed, and read on a MicroBeta2 plate reader (Perkin Elmer, Waltham, MA) using a detection protocol to measure CPM corresponding to intracellular 125I concentration. Each chemical concentration (0.001, 0.01, 0.1, 1.0, 10, and 100uM) was assayed in triplicate with three independent biological replicate plates (3 sequential cell passages). Additionally, a concentration response of NaClO4 (0.001, 0.01, 0.1, 1.0, 10, and 100uM) served as a positive control inhibition curve on each RAIU assay plate. DMSO control wells were assayed on each plate as a measure of maximum iodide uptake for normalization and determination of intra- and inter-assay variation. (Toxicol In Vitro, 2017, 40:66-78).

SMILES | outcome | AC50
Cc1ccc(-c2cc(C(F)(F)F)nn2-c2ccc(S(N)(=O)=O)cc2)cc1 | inactive | –
CCC(C)N(C)C(=O)c1cc2ccccc2c(-c2ccccc2Cl)n1 (centres undefined) | inactive | –
CCCCCCCCCCCCCCOS(=O)(=O)O | inactive | –
CC(COCC(C)OC(=O)c1ccccc1)OC(=O)c1ccccc1 (centres undefined) | inactive | –
Cc1ccc(C(C)(C)C)c(O)c1 | inactive | –
CC(=O)O[C@]1(C(C)=O)CC[C@H]2[C@@H]3C=C(Cl)C4=CC(=O)[C@@H]5C[C@@H]5[C@]4(C)[C@H]3CC[C@@]21C | inactive | –
O=C1OC(c2ccc(O)cc2)(c2ccc(O)cc2)c2ccccc21 | inactive | –
CC(=O)OCC(COC(C)=O)OC(C)=O | inactive | –
CCCCCCC(CCCCCCCCCCC(=O)OCC(COC(C)=O)OC(C)=O)OC(C)=O (centres undefined) | inactive | –
CCN(CC)CCOc1ccc(C(=C(Cl)c2ccccc2)c2ccccc2)cc1 | – | 9.92 µM (active)
CSc1ccc(Oc2ccc(S(N)(=O)=O)cc2CN(C)C)cc1C | inactive | –
O=C(Oc1ccccc1)c1cccc(C(=O)Oc2ccccc2)c1 | inactive | –
O=Cc1ccccc1C=O | inactive | –
CCc1nc(N)nc(N)c1-c1ccc(Cl)cc1 | inactive | –
COc1ccc(OC(F)(F)F)cc1CN[C@H]1CCCN[C@H]1c1ccccc1 | inactive | –
CN(C)C(=O)NC1(c2ccccc2)CCN(CCC[C@]2(c3ccc(Cl)c(Cl)c3)CCCN(C(=O)c3ccccc3)C2)CC1 | inactive | –
CCCCCCC(C=O)=Cc1ccccc1 | inactive | –
CN(C)CCCN1c2ccccc2Sc2ccc(Cl)cc21 | inactive | –
Cc1c(C)c2c(c(C)c1O)CCC(C)(COc1ccc(CC3SC(=O)NC3=O)cc1)O2 (centres undefined) | – | 12.5 µM (active)
